Results filed as inconclusive are left out. The source made the active and inactive calls. The calls were made as follows: active = hit-call score of the fitted dose curve at least 0.9, where 1 is the maximum; inconclusive = response in the unintended direction; inactive = score below 0.9.
Assay: ATG_M_19_XSP2: Attagene TRANS-FACTORIAL Multi-Species (XSP2) HepG2 Assay for M32 Transcription Factor (Internal Marker) (AID 2283822)
In short: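 Internal background marker in a multi-species nuclear receptor TRANS panel: transfected HepG2 cells exposed 24 h, with 3 nM 6-alpha-fluorotestosterone and 1.5 nM norgestrel present. Readout is RT-PCR of reporter transcripts resolved by capillary electrophoresis, gain-of-signal versus DMSO.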

Row | Structure (SMILES) | outcome
1 | CON(C)C(=O)Nc1ccc(Cl)c(Cl)c1 | inactive
2 | CCCCOC(=O)c1ccccc1C(=O)OCCCC | inactive

Reference: PubChem BioAssay (EPA / NIEHS)
